Drawing on PubChem BioAssay (NCI), this text covers growth for 9 compounds.

Compounds without any hit were thinned out: in the full panel of roughly 83,000, 20% have a hit.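 Testing used 96-well plates and a 48-hour single-concentration exposure. Example: -40 means 40% of the starting cells died.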 Values without a mark were called inactive. Calls of active or inactive are those of the source. The calls were made as follows: active = growth percent below 10; inactive = the rest.

Among the test systems are HT29 colon; SNB-75 CNS; SNB-19 CNS; U251 CNS; PC-3 prostate; SK-MEL-5 melanoma; UACC-62 melanoma; LOX IMVI melanoma; SK-MEL-28 melanoma; SK-MEL-2 melanoma; EKVX NSCLC; SN12C renal; UO-31 renal; TK-10 renal; ACHN renal; CAKI-1 renal; CCRF-CEM leukemia; MOLT-4 leukemia; A498 renal.
Holding throughout (assay): NCI-60 one-dose screen, 48 h (100 = growth as untreated, 0 = no growth, -100 = all killed)
Conditions in all cases: 10 µM unless noted

As to `Cc1cc2nc3c4ccc(Br)cc4n(CCN(C)C)c3nc2cc1C`, the growth with HT29 colon is 5.01% (active); in the experiment with SNB-75 CNS it was 16.7%; with SNB-19 CNS, 23.5%; with U251 CNS it was 15.1%; with PC-3 prostate, 12.8%; with SK-MEL-5 melanoma, 4.17% (active). Moreover, the growth was 13.1% in the experiment on UACC-62 melanoma; -52.6% (active) with LOX IMVI melanoma; 42.4% in the experiment with SK-MEL-28 melanoma; 8.78% (active) in the experiment with SK-MEL-2 melanoma; 22.7% with EKVX NSCLC; 16.7% in the experiment with SN12C renal. Further, the growth with UO-31 renal is -30.3% (active); with TK-10 renal, 22.2%; in the experiment with ACHN renal it was -7.69% (active); in the experiment with CAKI-1 renal it was 0.198% (active); with CCRF-CEM leukemia, 12.7%; in the experiment with MOLT-4 leukemia it was 3.31% (active).

In the case of `CCC(CC)NCC(C)(C)O`, the growth is 108% with HT29 colon; 98.1% in the experiment with SNB-75 CNS; 94.6% with SNB-19 CNS; 103% in the experiment on U251 CNS; 89.9% with PC-3 prostate; 110% with SK-MEL-5 melanoma. Also, the growth with UACC-62 melanoma was 94.4%; with LOX IMVI melanoma, 101%; in the experiment with SK-MEL-28 melanoma, 115%; in the experiment with SK-MEL-2 melanoma it was 110%; in the experiment on EKVX NSCLC it was 102%; in the experiment on SN12C renal, 97.9%. The growth was 88.2% in the experiment on UO-31 renal; 109% in the experiment with TK-10 renal; 102% in the experiment with ACHN renal; 89.5% in the experiment on CAKI-1 renal; 100% in the experiment on CCRF-CEM leukemia; 103% in the experiment with MOLT-4 leukemia.

For the compound `CCCCNC(=O)Oc1ccc(/C(=C(\C)c2ccccc2)c2ccc(OCCN3CCCCC3)cc2)cc1`, the growth with HT29 colon was 0.947% (active); in the experiment with SNB-75 CNS, 84.6%; in the experiment on SNB-19 CNS, 71.5%; in the experiment with U251 CNS it was 50.7%; with PC-3 prostate, 55.3%; with SK-MEL-5 melanoma it was 68.9%. Besides, the growth in the experiment with UACC-62 melanoma is 41.8%; in the experiment on LOX IMVI melanoma, 62%; in the experiment on SK-MEL-28 melanoma it was 46.7%; with SK-MEL-2 melanoma, 72.7%; in the experiment with EKVX NSCLC it was 76.2%; in the experiment with SN12C renal it was 70.7%. Also, the growth in the experiment with UO-31 renal was 40.4%; with TK-10 renal, 85.3%; with ACHN renal it was 90.1%; in the experiment on CAKI-1 renal, 46.9%; in the experiment with CCRF-CEM leukemia, 66.3%; in the experiment on MOLT-4 leukemia it was 53.8%.

Turning to `COc1cc2oc(-c3cccc(C(=O)Nc4ccccc4)c3)cc(=O)c2c(O)c1OC`, the growth is 54.2% with HT29 colon; 57.7% with SNB-19 CNS; 36.9% with U251 CNS; 71% in the experiment with PC-3 prostate; 71.7% with SK-MEL-5 melanoma; 38.9% in the experiment on UACC-62 melanoma. For the same compound, the growth is 88.1% with LOX IMVI melanoma; 87.4% in the experiment on SK-MEL-28 melanoma; 65% with SK-MEL-2 melanoma; 97.9% in the experiment on EKVX NSCLC; 74.8% with SN12C renal; 59.7% in the experiment on UO-31 renal. Besides, the growth in the experiment with TK-10 renal was 60.8%; in the experiment with ACHN renal, 58%; with CAKI-1 renal, 48.9%; with CCRF-CEM leukemia it was 100%; with MOLT-4 leukemia, 99.7%.

On to `COc1cc(CC(=O)c2ccc(O)c(OC)c2)ccc1O`, for which the growth with HT29 colon is 94.3%; in the experiment on SNB-75 CNS, 96.8%; in the experiment with SNB-19 CNS, 98.2%; in the experiment with U251 CNS, 92.5%; in the experiment with PC-3 prostate, 83.1%; with SK-MEL-5 melanoma it was 101%. Further, the growth was 94.8% in the experiment with UACC-62 melanoma; 96.7% with LOX IMVI melanoma; 97.2% in the experiment on SK-MEL-28 melanoma; 106% in the experiment on SK-MEL-2 melanoma; 111% in the experiment with EKVX NSCLC; 94.2% with SN12C renal. The growth is 87.5% with UO-31 renal; 102% in the experiment on TK-10 renal; 102% in the experiment on ACHN renal; 98.8% in the experiment on CAKI-1 renal; 94.2% in the experiment on CCRF-CEM leukemia; 80% in the experiment with MOLT-4 leukemia.

With `CC(=O)c1cc2c(N)c(C(=O)Nc3cccc4ccncc34)sc2nc1C`, the growth is 104% with HT29 colon; 97.7% with SNB-75 CNS; 95.4% in the experiment with SNB-19 CNS; 101% with U251 CNS; 80.7% with PC-3 prostate; 64.7% with SK-MEL-5 melanoma. The growth was 69.9% in the experiment with UACC-62 melanoma; 102% in the experiment on LOX IMVI melanoma; 91.1% in the experiment with SK-MEL-28 melanoma; 78% in the experiment with SK-MEL-2 melanoma; 91.5% in the experiment with EKVX NSCLC; 99.9% in the experiment with SN12C renal. Besides, the growth in the experiment with TK-10 renal was 99%; in the experiment with ACHN renal, 102%; in the experiment on CAKI-1 renal it was 93.1%; in the experiment with CCRF-CEM leukemia, 101%; with MOLT-4 leukemia, 88.7%.

As for `CCc1ccc(-c2cn3ccnc3c(-c3ccc4ncn(Cc5ccccc5)c4c3)n2)cc1`, the growth with HT29 colon was 31.2%; with SNB-75 CNS, 70.7%; in the experiment on SNB-19 CNS, 79.1%; in the experiment on U251 CNS, 53.9%; with PC-3 prostate, 49.6%; with SK-MEL-5 melanoma, 52.1%. For the same compound, the growth was 75.1% in the experiment on UACC-62 melanoma; 49.8% in the experiment on LOX IMVI melanoma; 80.9% with SK-MEL-28 melanoma; 85.2% with SK-MEL-2 melanoma; 60.3% in the experiment on EKVX NSCLC; 77.5% with SN12C renal. The growth was 42.2% with UO-31 renal; 84.5% with TK-10 renal; 55.3% in the experiment on ACHN renal; 52.1% in the experiment with CAKI-1 renal; 105% with A498 renal; 50.3% in the experiment on CCRF-CEM leukemia. Besides, in the experiment on MOLT-4 leukemia, the growth is 45.8%.

Regarding `O=C(Nc1ccc(-c2ccc3c(c2)NC(=O)/C3=C\c2ccc[nH]2)cc1)NC1CC1`, the growth is 88% in the experiment on HT29 colon; 89.8% in the experiment with SNB-75 CNS; 92.6% in the experiment with SNB-19 CNS; 75% in the experiment on U251 CNS; 99.4% in the experiment with PC-3 prostate; 94% with SK-MEL-5 melanoma. For the same compound, the growth was 97.7% in the experiment with UACC-62 melanoma; 89.3% with LOX IMVI melanoma; 111% in the experiment with SK-MEL-28 melanoma; 112% in the experiment with SK-MEL-2 melanoma; 47.5% in the experiment on EKVX NSCLC; 101% in the experiment on SN12C renal. For the same compound, the growth with UO-31 renal is 88.2%; in the experiment with TK-10 renal, 108%; in the experiment with ACHN renal it was 101%; in the experiment with CAKI-1 renal it was 99.9%; with CCRF-CEM leukemia it was 86.1%; in the experiment with MOLT-4 leukemia, 94.2%.

For the compound `Cn1nc(CC#N)c2c(=N)n(N)cnc21`, the growth with HT29 colon was 116%; with SNB-19 CNS, 111%; with U251 CNS it was 99.4%; in the experiment with PC-3 prostate, 96.2%; in the experiment with SK-MEL-5 melanoma, 111%; in the experiment with UACC-62 melanoma, 103%. Moreover, the growth in the experiment with LOX IMVI melanoma is 103%; in the experiment with SK-MEL-28 melanoma, 121%; with SK-MEL-2 melanoma, 113%; in the experiment with EKVX NSCLC, 94.4%; in the experiment on SN12C renal, 98.6%; in the experiment on UO-31 renal, 80.1%. Besides, the growth in the experiment with TK-10 renal is 104%; in the experiment with ACHN renal it was 108%; in the experiment with CAKI-1 renal it was 95.3%; in the experiment with CCRF-CEM leukemia it was 126%; in the experiment on MOLT-4 leukemia, 94.7%.
